Screens as filed in PubChem.
TEAD-YAP block = TEAD-YAP interaction inhibition. HEK-TIYL cells, TEAD-Gal4/YAP UAS-luciferase luminescence. inhibition, % at 9.12 µM. 640,000 tested, 1.4% active; in the data active = inhibition above about 32%;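 also: 0% = median of test compound wells and 100% = reference inhibitor wells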
GPR151 ag = human GPR151 activation. Q8TDV0. PathHunter beta-arrestin GPR151 cells, luminescence. activation, % at 11.2 µM. 650,000 tested, 1% active. AID 1508602; in the data active = activation above about 4.9%;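 also: 0% = median of compound wells and 100% = cells with positive control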
MITF inh = inhibitors of human MITF | inhibition, % at 2.6 µM | AlphaScreen MITF homodimerization, bead proximity signal | 650,000 tested, 0.91% active | O75030; in the data active = inhibition above about 50%;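 also: 0% = vehicle wells with protein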
FBW7 activator = human FBW7 E3 ligase activation, primary screen. AlphaScreen FBW7–phospho-cyclin E peptide binding, activator screen. normalized activity (activation), % at 26.1 µM. 650,000 tested, 0.13% active. AID 1259310; in the data active = normalized activity above about 1.9%;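 also: purified mutant Fbw7 with reduced substrate affinity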
* hit, by the source's call. Compounds with a hit are over-represented: about 3.4% of the library has one in this group of screens.

SMILES	TEAD-YAP block	GPR151 ag	MITF inh	FBW7 activator
Cc1ccc(OCC(=O)Nc2nccs2)c(C)c1	93*	-8	5	0
COCc1cc(CN2CCCC2)c(O)c2ncccc12	81*	1	100*	-1
c1ccc(-n2cnc3c(NCc4nc5ccccc5[nH]4)nc(N4CCOCC4)nc32)cc1	82*	0	10	0
Cc1cc(OCC(=O)Nc2ccccc2C(F)(F)F)ccc1Cl	-50	0	-4	0
O=C(CCc1ccccc1)NC(c1ccc2c(c1)OCO2)c1ccc2cccnc2c1O (stereo not drawn)	83*	-1	16	-1
CCOC(=O)c1ccc(OCC2c3cc(OC)c(OC)cc3CCN2C(=O)c2ccc(OCC)c(OCC)c2)cc1 (stereo not drawn)	4	0	-4	0
CC1(C)CC(=NNC(=O)c2n[nH]c3c2CCC3)CC(C)(C)N1	62*	3	4	0
CCn1cnc2sc(C(=O)Nc3nc4ccc(Br)cc4s3)c(C)c2c1=O	40*	1	-10	0
O=C(NCc1ccc(F)cc1)c1ccc2c(c1)NC(=O)c1ccccc1S2(=O)=O	-4	-1	-14	0
Cc1cc(C(=O)NN)c2ccccc2n1	44*	0	-2	0
NC(=O)c1sc2nc3c(c(-c4cccs4)c2c1N)CCCCC3	36*	1	-5	0
Cc1cccc(-n2nnc(-c3nc(-c4cccnc4)no3)c2N)c1C	-7	0	12	1
COc1c([N+](=O)[O-])cnn1CC(=O)Nc1sc2c(c1C#N)CCC2	4	0	2	0
Cc1cc(Br)ccc1OCC(=O)Nc1ccc(C(N)=O)cc1	-2	0	5	0
O=C(Nc1nc(-c2cccs2)cs1)c1ccc(Br)cc1	-25	0	-14	0
C=CCNC(=O)Cn1nc(-c2ccccc2F)ccc1=O	-8	-1	-5	0
CCOC(=O)c1c(N)sc2c1CCC/C2=N\O	53*	-1	6	0
Cc1ccc(C(C)C)c(OCC(O)CN2CCOCC2)c1 (stereo not drawn)	5	0	-14	0
O=C(Nc1ccc2c(c1)OCO2)N1CCC(c2nnc(C3CC3)s2)CC1	-23	0	-15	2.6*
CCCCc1ccc(C2=N/C(=C\c3ccc(C)cc3)C(=O)O2)cc1	-4	0	-6	0
OCc1cccc(-c2cnn3c(NCc4ccccn4)ccnc23)c1	77*	0	23	-1
O=C1NC(=O)C(=Cc2ccc(OS(=O)(=O)c3ccc(Cl)cc3)cc2)C(=O)N1	-5	-1	13	0
CC1C/C(=C/c2ccccn2)C(=O)/C(=C/c2ccccn2)C1 (stereo not drawn)	80*	1	1	0
Cc1cc(NCc2ccccc2)n2ncnc2n1	3	1	12	0
S=c1nc2c(n[nH]1)c1ccccc1n2Cc1ccccc1	-9	1	3	0
SMILES	TEAD-YAP block	GPR151 ag	MITF inh	FBW7 activator
O=C(Cn1c(=O)oc2cc(S(=O)(=O)N3CCCCCC3)ccc21)NC1CCCCC1	1	-1	8	0
COc1cccc(CN2CCN(C3CCCC3)C(CCO)C2)c1OC (stereo not drawn)	11	1	5	0
CC(NC(=O)Cn1nnnc1CN(C)C(C)C)c1ccccc1Cl (stereo not drawn)	4	0	3	0
COc1ccc(Cl)cc1NC(=O)CN(C(=O)N1CCN(C)CC1)S(=O)(=O)c1ccc(C)cc1	3	3	4	0
COc1ccc(C2=NN(C(=O)c3ccco3)C(c3cc4ccc(OC)cc4nc3Cl)C2)cc1 (stereo not drawn)	5	0	1	0
O=S(=O)(O)CCc1cc[n+](CC(O)CO)cc1 (stereo not drawn)	6	-1	8	2.8*
CC(CCc1ccccc1)Nc1ncnc2sccc12 (stereo not drawn)	51*	2	8	0
Cc1ccc2c(c1)C1OCCC1C(c1cccs1)N2 (stereo not drawn)	42*	0	0	0
COCC(=O)NC(c1ccccc1)c1cc(Cl)c2cccnc2c1O (stereo not drawn)	24	0	27	0
COc1cccc(/C=N/NC(=O)c2ccc(N(C)S(=O)(=O)c3ccccc3)cc2)c1O	80*	1	13	0
CCc1ccc(-n2c(=S)[nH]c3ccsc3c2=O)cc1	-3	2	-1	0
CCOC(=O)c1c(C)n(C(=O)c2ccco2)c(=O)n1C(=O)c1ccco1	7	2	16	1
O=S(=O)(NCc1cn2ccsc2n1)c1ccc(Oc2ccccc2)cc1	35*	0	-8	0
CNC(=O)/C(=C\c1ccccc1)NC(=O)c1ccccc1	-10	0	8	0
Cc1cccc(-c2nc(C(N)=O)c3[nH]c(=O)n(C(C)C)c3n2)c1	1	0	2	0
O=C1CC(C(=O)NCc2ccco2)Cc2nc(NC(=O)C3CCC3)sc21 (stereo not drawn)	-15	0	-2	0
CCCc1nnc(SCC(=O)N2CCCCC2C)n1C (stereo not drawn)	7	0	3	0
Cc1ccc(NC(=O)c2sc3nc4c(cc3c2N)C(=O)CCC4)cc1C	65*	1	1	0
O=C(NNc1ncnc2c1cnn2-c1ccc(Cl)cc1)c1cccs1	57*	1	-16	0
Cc1sc2nc(C)n(C3CCN(C(=O)c4ccccc4F)CC3)c(=O)c2c1C	1	0	8	0
CCCCN1C=C(C(=O)OC)C(c2ccccc2Br)C(C(=O)OC)=C1	1	-2	8	1
COC(=O)CSC1=C(C#N)C(=O)NC(c2ccc(O)c(OC)c2)S1 (stereo not drawn)	5	-2	-3	0
COc1ccc(/C=C2\N=C(c3ccc(Cl)cc3)N(c3cccc(F)c3)C2=O)cc1OC	4	-1	1	0
Cc1ccc(-n2ncc3c(NC4CCCC4)ncnc32)cc1	37*	-1	-8	0
COc1cc(C(=O)NCCOc2cc(C)cc(C)c2)cc(OC)c1OC	52*	-1	13	1
SMILES	TEAD-YAP block	GPR151 ag	MITF inh	FBW7 activator
NC(=O)c1ccccc1Nc1cc(NC(=O)C2CCc3ccccc32)ncc1C(F)(F)F (stereo not drawn)	75*	1	16	0
CN1CCN(C2CCN(c3cccc(Cl)c3)CC2)CC1CCO (stereo not drawn)	-7	-1	16	0
COc1ccc(-n2nc3c(c2NC(=O)c2ccc(C)c([N+](=O)[O-])c2)CSC3)cc1	0	0	13	0
CC(C)c1nc2ccccc2c(=O)n1C(=O)c1ccc(F)cc1	0	-1	-4	0
CCOC(=O)c1sc(NC(=O)c2cc([N+](=O)[O-])ccc2Cl)nc1-c1ccccc1	39*	-1	6	0
CC(C)(C)c1ccc(NC(=O)N2CCc3ccccc32)cc1	87*	-4	8	0
c1cc(Nc2ccnc(Nc3ccc(N4CCOCC4)cc3)n2)c2ccncc2c1	8	-1	-12	2.6*
COc1cc(C2=N/C(=C\c3ccc(Br)cc3)C(=O)O2)cc(OC)c1OC	-1	-1	-10	0
Cc1ccc(/C=C/C(=O)Nc2nccs2)cc1	69*	-7	18	0
O=S(=O)(O)CCc1cc[n+](CC(O)CCl)cc1 (stereo not drawn)	17	-1	4	2.4*
